The record followed here is the supplement of paper PMC12350171.

Structures can show the parent of a compound that is named as a salt. Values without a mark were called inactive.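 The calls were made as follows: active = AUC significantly below DMSO controls by Student t-fit with adjusted P under 0.01; inactive = not significantly reduced.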

This experiment concerns Haemophilus parainfluenzae. The experiment is described as follows: growth AUC normalised to DMSO control (fraction of control); higher = less growth inhibition, active = hit call of the paper. The note with it: 20 µM. The method, boiled down: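 Pathogens passaged twice anaerobically were inoculated at a starting OD578 of 0.01 into pre-reduced mGAM plates with drug at 20 μM and 1% DMSO, sealed with breathable membranes. Haemophilus parainfluenzae medium was supplemented with hemin and NAD. OD578 was read hourly for 24 h, with three biological replicates. Growth-curve AUC was computed by the trapezoidal rule up to the exponential-to-stationary transition and normalised to DMSO controls on the same plate.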
For `CN1CCN(CC(=O)N2c3ccccc3C(=O)Nc3cccnc32)CC1` [Pirenzepine dihydrochloride], the “growth AUC normalised to DMSO control” value was 1.01.
As for `CC(C)[C@H](N)C(=O)OCCOCn1cnc2c(=O)nc(N)[nH]c21` [Valacyclovir hydrochloride], the “growth AUC normalised to DMSO control” value is 0.99.
`CC(C)Cc1ccc([C@H](C)C(=O)O)cc1` [(S,+) Ibuprofen]: the “growth AUC normalised to DMSO control” value was 0.941.
The same measure for `Cc1onc(-c2c(F)cccc2Cl)c1C(=O)N[C@@H]1C(=O)N2[C@@H]1SC(C)(C)[C@@H]2C(=O)O` [Flucloxacillin sodium]: 0.944; for `CCc1c2c(nc3ccc(OC(=O)N4CCC(N5CCCCC5)CC4)cc13)-c1cc3c(c(=O)n1C2)COC(=O)[C@]3(O)CC` [Irinotecan hydrochloride trihydrate]: 1.
Regarding `CCCNC(=O)NS(=O)(=O)c1ccc(Cl)cc1` [Chlorpropamide], the “growth AUC normalised to DMSO control” value is 0.995.
Consider `NC(CO)C(=O)NNCc1ccc(O)c(O)c1O` (stereo not drawn) [Benserazide hydrochloride], for which the “growth AUC normalised to DMSO control” value was 1.05.
The same measure for `CCC(NC(C)C)C(O)c1ccc(O)c(O)c1` (stereo not drawn) [Isoetharine mesylate salt]: 1.01; for `NS(=O)(=O)c1cc(C2(O)NC(=O)c3ccccc32)ccc1Cl` (stereo not drawn) [Chlorthalidone]: 1.01.
Turning to `CCC(=O)O[C@]1(C(=O)CCl)[C@@H](C)C[C@H]2[C@@H]3CCC4=CC(=O)C=C[C@]4(C)[C@@]3(F)[C@@H](O)C[C@@]21C` [Clobetasol propionate], the “growth AUC normalised to DMSO control” value was 1.47.
For `CN1C2CCCC1CC(NC(=O)c1nn(C)c3ccccc13)C2` (stereo not drawn) [Granisetron] the value was 1.02; for `CCn1cc(C(=O)O)c(=O)c2cnc(N3CCCC3)nc21` [Piromidic acid], 1.03; for `C=C1c2cccc(O)c2C(O)=C2C(=O)[C@]3(O)C(O)=C(C(N)=O)C(=O)[C@@H](N(C)C)[C@@H]3[C@@H](O)[C@H]12` [Methacycline hydrochloride], 0.0347 (active).
The same measure for `CC[C@H](C)C(=O)O[C@H]1C[C@H](O)C=C2C=C[C@H](C)[C@H](CC[C@@H](O)C[C@@H](O)CC(=O)O)[C@H]21` [Pravastatin]: 1.09; for `Cc1cc(NS(=O)(=O)c2ccc(N)cc2)no1` [Sulfamethoxazole]: 1.01; for `CN(C)CCC[C@@]1(c2ccc(F)cc2)OCc2cc(C#N)ccc21` [Escitalopram oxalate]: 1.03.
For `NS(=O)(=O)c1cc2c(cc1Cl)N=C(CSCc1ccccc1)NS2(=O)=O` [Benzthiazide] the value was 0.987.
For `O=C(NCCN1CCOCC1)c1ccc(Cl)cc1` [Moclobemide], the “growth AUC normalised to DMSO control” value is 0.971.
With `OCc1cc(C(O)CNCCCCCCOCCCCc2ccccc2)ccc1O` (stereo not drawn) [Salmeterol], the “growth AUC normalised to DMSO control” value was 0.962.
As to `CCc1ccc(CCOc2ccc(CC3SC(=O)NC3=O)cc2)nc1` (stereo not drawn) [Pioglitazone], the “growth AUC normalised to DMSO control” value was 0.955.
Turning to `Cc1ccc(-c2ncc(Cl)cc2-c2ccc(S(C)(=O)=O)cc2)cn1` [Etoricoxib], the “growth AUC normalised to DMSO control” value is 1.
With `CN1CCN2c3ccccc3Cc3ccccc3C2C1` (stereo not drawn) [Mianserine hydrochloride], the “growth AUC normalised to DMSO control” value is 0.903.
For `COC(=O)C1=C(C)NC(C)=C(C(=O)OC(C)C)C1c1cccc2nonc12` (stereo not drawn) [Isradipine] the value was 1.02.
With `CN1CCC(=C2c3ccccc3CC(=O)c3sccc32)CC1` [Ketotifen fumarate], the “growth AUC normalised to DMSO control” value is 0.997.
The same measure for `NC(N)=Nc1nc(CSCC/C(N)=N/S(N)(=O)=O)cs1` [Famotidine]: 0.975.
For `CC(C)NC[C@H](O)COc1cccc2ccccc12` [(S)-(-)-Propranolol hydrochloride] the value was 1.03; for `CCCOc1cc(N)ccc1C(=O)OCCN(CC)CC` [Propoxycaine hydrochloride], 1.04.
The same measure for `C[C@H]1O[C@H](O[C@H]2[C@H](O)[C@@H](O)[C@@H](O[C@@H]([C@H](O)[C@@H](O)C=O)[C@H](O)CO)O[C@@H]2CO)[C@H](O)[C@@H](O)[C@@H]1N[C@H]1C=C(CO)[C@@H](O)[C@H](O)[C@H]1O` [Acarbose]: 1.02.
For the compound `CC(=O)CC(c1ccccc1)c1c(O)c2ccccc2oc1=O` (stereo not drawn) [Warfarin], the “growth AUC normalised to DMSO control” value was 1.02.
For `C[C@]12CC[C@H]3C(=CCc4cc(O)ccc43)[C@@H]1CCC2=O` [Equilin] the value was 1.02; for `CC(C)(C)NC(=O)[C@@H]1C[C@@H]2CCCC[C@@H]2CN1C[C@@H](O)[C@H](Cc1ccccc1)NC(=O)[C@H](CC(N)=O)NC(=O)c1ccc2ccccc2n1` [Saquinavir mesylate], 1.63; for `Clc1ccccc1CN1CCc2sccc2C1` [Ticlopidine hydrochloride], 0.972.
For `CN(C)[C@@H]1C(=O)C(C(N)=O)=C(O)[C@@]2(O)C(=O)C3=C(O)c4c(O)ccc(Cl)c4[C@@H](O)[C@H]3C[C@@H]12` [Demeclocycline hydrochloride] the value was 0.0384 (active).
For the compound `CCC(=O)OCC(=O)[C@@]1(OC(=O)CC)[C@@H](C)C[C@H]2[C@@H]3CCC4=CC(=O)C=C[C@]4(C)[C@@]3(Cl)[C@@H](O)C[C@@]21C` [Beclomethasone dipropionate], the “growth AUC normalised to DMSO control” value was 0.969.
For `O=C(O)c1ccccc1C(=O)Nc1ccc(S(=O)(=O)Nc2nccs2)cc1` [Phthalylsulfathiazole] the value was 1.
For `CCCNC(C)C(=O)Nc1c(C)csc1C(=O)OC` (stereo not drawn) [Articaine hydrochloride] the value was 1.01; for `CCCCOc1ccc(OCCCN2CCOCC2)cc1` [Pramoxine hydrochloride], 0.936.
For `CC(=O)[C@H]1CC[C@H]2[C@@H]3CC=C4C[C@@H](O)CC[C@]4(C)[C@H]3CC[C@]12C` [Pregnenolone] the value was 1.01.
